Lassa entry inh = inhibitors of Lassa virus binding or cell entry; Lassa virus pseudotype entry inhibition, cell reporter; 1.2% of 300,000 active; Potency, µM (doses to about 37.9 µM), inactives show at the highest dose activity change, negative = inhibition, hits mostly inhibitors; AID 540256; calls by dose curve; tested in HEK293 cells; further: potency means the concentration at half of the fitted maximal effect; nearly all actives have a fitted effect of over 50% in size
VACV mCherry inh = vaccinia inhibition (mCherry reporter) | AID 720579 | Vaccinia virus mCherry reporter infection, fluorescence | 0.63% of 310,000 active | Potency, µM (titrated, usually from 36.5 µM), for the others: at the highest dose activity change, negative = inhibition, actives largely listed as inhibitors; calls by dose curve; tested in A549 cells; further: potency means the concentration at half of the fitted maximal effect; nearly all actives have a fitted effect of over 35% in size
MARV entry inh = Marburg virus entry inhibition; 1.8% of 300,000 active; Marburg virus pseudotyped entry inhibition, cell reporter; Potency, µM (titrated, usually from 37.8 µM), for inactives: top-dose activity change, negative = inhibition, actives largely listed as inhibitors; AID 540276; calls by dose curve; tested in HEK293 cells; further: potency means the concentration at half of the fitted maximal effect
FMDV inh = antivirals against foot and mouth disease virus | AID 1159524 | Potency, µM (doses to about 57.9 µM), for the others: at the top dose activity change, negative = inhibition, actives largely listed as inhibitors | 1.2% of 410,000 active | FMDV antiviral cell-based qHTS; calls by dose curve; tested in HEK293T cells; further: read-out not given here; potency means the concentration at half of the fitted maximal effect; nearly all actives have a fitted effect of over 45% in size
Vaccinia Venus = vaccinia inhibition (Venus reporter). AID 720580. Potency, µM (doses to about 36.5 µM), for the others: at the highest dose activity change, negative = inhibition, hits mostly inhibitors. 0.46% of 330,000 active. Vaccinia virus Venus reporter expression, fluorescence; calls by dose curve; tested in A549 cells; further: potency means the concentration at half of the fitted maximal effect; nearly all actives have a fitted effect of over 30% in size
HCMV inh = blocks human cytomegalovirus replication. activity change, negative = inhibition, % at 57.5 µM. 4.5% of 410,000 active. HFF cells, HCMV-luciferase reporter, 72 h; stronger effect = lower value; in the data active means activity change below about -60%; inconclusive means no clear call, values can overlap the other calls; inactive means above about -39%
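Two compound doses tested in HFFs infected with HCMV-luciferase, MOI 1 PFU/cell, 72 h at 37C. Lysate luminescence read with OneGlo; data normalized against buffer-only and 10uM Salinomycin inhibitor controls.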
Active calls of the source: *; i = inactive; ? = inconclusive; . = not tested or not shown; [ ] = dose if it differs, or a comment. Shown are actives, neighbours in structure and some others; about 6.5% of the full set was active somewhere. On the % scale 0 is the no-effect control and ±100 the full control effect.

SMILES	Lassa entry inh	VACV mCherry inh	MARV entry inh	FMDV inh	Vaccinia Venus	HCMV inh
CCCCCn1c(=O)c(C(=O)NCc2ccncc2)c(O)c2ccccc21	?	?	?	-14%	?	-88*
CCN(CC)c1ccc(NC(=O)COCc2cc(-c3ccc4c(c3)OCO4)on2)c(C)c1	-11%[46.1 µM]	-1%	.	-17%	-26%	-17
CCOc1ccc(/C=C/c2nc(C#N)c(NCc3ccccc3)o2)cc1	-20%[46.1 µM]	?	-19%[46.1 µM]	?	?	-93*
Cn1c(=O)c2c(nc(-c3ccc(N(CCCl)CCCl)cc3)n2C)n(C)c1=O	?	?	?	32µM*	-22%	-30
COc1cc(Cl)ccc1OCc1cc(C(=O)NCC(C)c2ccccc2)no1 (stereo unspecified)	.	.	.	-2%	.	-16
O=C1NC(=Nc2cccc(Cl)c2)SC1Cc1cccc(Cl)c1Cl (stereo unspecified)	?	-4%	-23%	.	-16%	-78*
COc1ccc(CNc2nc3ccccc3n2C)c(O)c1	?	-25%	11µM*	11%	-8%	85
COc1ccccc1NC(=O)c1cc(-c2ccc(OC)c(OC)c2)nc2ccccc12	2%[46.1 µM]	i	4%[46.1 µM]	-17%	7%	34
COc1ccc(CCNS(=O)(=O)c2cc(-c3onc(C)c3C)ccc2OC)cc1OC	-10%[46.1 µM]	-11%	.	30%	-6%	-11
O=C(CNc1cccc(Cl)c1)NNC(=S)NCc1ccccc1	-15%	-18%	-26%	-24%	1%	?
CCCC(=O)Oc1ccccc1C1SCc2cc(C)c(C)cc2CS1	?	-1%	?	-18%	-14%	-60*
O=C1N/C(=N\N=C\c2cccnc2)SC1Cc1ccc(SC(F)F)cc1 (stereo unspecified)	?	.	?	0%	.	-85*
Cc1cccc(-n2c(/C=C/c3ccc([N+](=O)[O-])o3)nc3ccccc3c2=O)c1	?	-7%	?	?	-10%	-104*
CCCCC(=O)NC(c1ccco1)c1cc(Cl)c2cccnc2c1O (stereo unspecified)	?	13µM*	?	-19%	?	-96*
CC(=O)NC1C(O)C[C@@](O)(C(=O)O)OC1[C@@H](O)C(O)CO (stereo partly specified)	.	8%	.	2%	5%	.
CCN1C(=O)[C@@H]2[C@H]3[C@H](O)[C@H](O)CC(=NOC[C@@H](O)COCc4ccco4)[C@@H]3CC[C@H]2C1=O	.	.	-22%[14.2 µM]	.	.	.
COc1cccc(NC(=O)c2ccc(-c3ccc([N+](=O)[O-])cc3)o2)c1	4%[46.1 µM]	-5%	?	-13%	-18%	?
O=[N+]([O-])c1cc(F)c(N2CCCCC2)cc1N1CCOCC1	-26%[14.3 µM]	i	-9%	-5%	-11%	-29
C=CCN1CCc2cc(O)c(O)cc2[C@H](c2ccccc2)C1	.	.	?	-1%	.	.
CCC1CCCCN1CCCNC(=O)CSc1nc2nc(C)c(Cc3ccc(C)cc3)c(C)n2n1 (stereo unspecified)	?	-25%	11µM*	-9%	-13%	-33
CC[C@@H](C)CCCCC(=O)N[C@H](CCN)C(=O)N[C@@H](C(=O)N[C@H](CCN)C(=O)N[C@@H]1CCNC(=O)C([C@@H](C)O)NC(=O)[C@@H](CCN)NC(=O)[C@@H](CCN)NC(=O)[C@@H](CC(C)C)NC(=O)[C@@H](Cc2ccccc2)NC(=O)[C@@H](CCN)NC1=O)[C@@H](C)O (stereo partly specified)	.	0%	.	-2%	9%	.
Nc1nc(=S)[nH]c2n[nH]nc12	.	-19%	.	.	-18%	.
CC(=O)NNc1nc(-c2ccccc2)cs1	-1%[46.1 µM]	-11%	?	5%	-2%	-14
c1ccc(CC(Nc2cccnc2)c2ccccc2)cc1 (stereo unspecified)	.	.	.	.	.	-9
CS(=O)(=O)c1ccc(S(=O)CC(=O)Oc2ccc(Cl)cc2)c([N+](=O)[O-])c1 (stereo unspecified)	?	?	11µM*	35µM*	-10%	.
SMILES	Lassa entry inh	VACV mCherry inh	MARV entry inh	FMDV inh	Vaccinia Venus	HCMV inh
C=C1C(=O)C23CCC4C(C)(C(=O)OC)CCCC4(C)C2CCC1(O)C3 (stereo unspecified)	?	7.9µM*	?	3.5µM*	11µM*	-99*
O=C(Cn1nc(CNc2ccc(Cl)cc2)[n+]2c1CCCCC2)c1ccc(Br)cc1	14%	-6%	-1%	0%	2%	15
COc1cccc(C(=O)NCC2CCN(C(=O)C(=O)c3cc4ccccc4o3)CC2)c1	.	.	.	.	.	41
Cc1ccc(CNC(=O)c2ccccc2NC(=O)c2nsc3ccccc23)cc1	?	?	.	-3%	?	-88*
Cc1cc(C)nc(N(C#N)CN2C(=O)c3ccccc3S2(=O)=O)n1	-2%	.	-24%	40µM*	-27%	41
COc1ccc(OCc2cc(-c3ccc(Cl)cc3)no2)cc1	16%[46.1 µM]	-2%	-7%[46.1 µM]	13%	-11%	-37
COc1ccc(-c2cc3nc(-c4ccccc4)cc(N4CCN(C(=O)c5ccoc5)CC4)n3n2)cc1	.	-11%	.	?	-18%	-19
CC(N)Cc1c[nH]c2ccc(O)cc12 (stereo unspecified)	17%	-11%	?	-17%	-9%	-6
COCCNC(=O)C1=CC(c2ccc3c(c2)OCO3)=NS(=O)(=O)N1C	6%[46.1 µM]	-7%	?	13%	-5%	4
CCOC(=O)/C(=C\Nc1cccc(OCc2ccccc2)c1)NC(=O)c1ccccc1	.	.	.	.	.	-60*
CSc1cccc(NC(=O)C(C)C)c1	19%	i	1%	-15%	-3%	-8
C[n+]1c2cc(N)ccc2cc2ccc(N)cc21	.	5.6µM*	.	?	?	-99*
C=CCOc1ccccc1C(=O)/C=C1/C(=O)Nc2ccccc21	.	.	.	40µM*	.	-103*
c1cncc(-c2nnc(-c3cccnc3)nn2)c1	?	-9%	?	?	2%	5
COc1ccc(NC(=O)CC2C(=O)N(C)C(=S)N2Cc2ccc3c(c2)OCO3)cc1 (stereo unspecified)	-21%	-19%	11µM*	15%	-12%	1
CC(C)Oc1ccc(CNC(=O)CC(c2ccccc2)c2cc(Cl)ccc2O)cc1 (stereo unspecified)	7.3µM*	.	?	?	.	-24
Cc1ccc(NC(=O)c2ccc(Cl)c(S(=O)(=O)N3CCCCCC3)c2)nc1	-30%	-13%	-18%[46.1 µM]	?	-11%	-68*
Cc1ccc2c(=O)c(C(=O)c3ccccc3)cn(CC(=O)Nc3ccc4c(c3)OCCO4)c2n1	-8%[46.1 µM]	-8%	.	-13%	-10%	4
COc1ccc(NC(=S)Nc2ccccc2)c(OC)c1	.	.	.	5%	.	-9
CN1C[C@H](CNC(=O)OCc2ccccc2)C[C@@H]2c3cccc4c3c(cn4C)C[C@H]21	23µM*	-17%	5.6µM*	-17%	-26%	54
O=CNc1ccc2c(c1)Cc1cc([N+](=O)[O-])ccc1-2	-1%	-1%	?	17%	1%	0
COC(=O)c1ccc(NC(=O)c2nc(SCc3ccccc3F)ncc2Cl)cc1	.	36%	.	.	-4%	.
CN(C1CCCCC1)S(=O)(=O)c1ccc(C(=O)Nc2sc3c(c2C(N)=O)CC(C)(C)NC3(C)C)cc1	?	-9%	-13%[46.1 µM]	-12%	-13%	?
COc1cccc(C(O)c2nc(/C=C/c3ccc(C(F)(F)F)cc3)cs2)c1 (stereo unspecified)	.	1%	.	-21%	-2%	-62*
CCCS(=O)(=O)N1CCN(S(=O)(=O)c2ccccc2[N+](=O)[O-])CC1	?	i	-12%[46.1 µM]	-12%	-7%	-35
Cc1ccc2nc(C)cc(C(=O)NC3CCCCCC3)c2c1	.	.	.	-13%	.	6

Source: PubChem
